Compounds without any hit were thinned out: in the full panel of roughly 83,000, 20% have a hit.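 Activity criterion: percent growth below 10, measured after cells in 96-well plates were exposed to a single compound concentration for 48 hours.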 Values without a mark were called inactive. Activity calls are given as the source filed them.
What was measured:
Assay in all cases: NCI-60 one-dose screen, 48 h (100 = growth as untreated, 0 = no growth, -100 = all killed)
Settings in all cases: 10 µM
NCI-H23 lung = test system: NCI-H23 lung
NCI-H226 lung = test system: NCI-H226 lung
NCI-H322M lung = test system: NCI-H322M lung
HOP-62 NSCLC = test system: HOP-62 NSCLC
NCI-H460 lung = test system: NCI-H460 lung
NCI-H522 lung = test system: NCI-H522 lung
A549/ATCC NSCLC = test system: A549/ATCC NSCLC
786-0 renal = test system: 786-0 renal
COLO 205 colon = test system: COLO 205 colon
K-562 leukemia = test system: K-562 leukemia
MDA-MB-231 breast = test system: MDA-MB-231 breast
RXF 393 renal = test system: RXF 393 renal
SF-268 CNS = test system: SF-268 CNS
SF-295 CNS = test system: SF-295 CNS
SF-539 CNS = test system: SF-539 CNS
UACC-257 melanoma = test system: UACC-257 melanoma
M14 melanoma = test system: M14 melanoma
HCT-15 colon = test system: HCT-15 colon
DU-145 prostate = test system: DU-145 prostate
MALME-3M melanoma = test system: MALME-3M melanoma

SMILES	growth (NCI-H23 lung) [%]	growth (NCI-H226 lung)	growth (NCI-H322M lung)	growth (HOP-62 NSCLC)	growth (NCI-H460 lung)	growth (NCI-H522 lung)	growth (A549/ATCC NSCLC)	growth (786-0 renal)	growth (COLO 205 colon)	growth (K-562 leukemia)	growth (MDA-MB-231 breast)	growth (RXF 393 renal)	growth (SF-268 CNS)	growth (SF-295 CNS)	growth (SF-539 CNS)	growth (UACC-257 melanoma) [%]	growth (M14 melanoma)	growth (HCT-15 colon)	growth (DU-145 prostate)	growth (MALME-3M melanoma)
COc1cc(-c2cc(/C=C3\C(=O)Nc4ccc(Cl)cc43)[nH]n2)cc(OC)c1OC	38.3	58.2%	51.5%	44.6%	38%	20.2%	40.4%	61.6%	11.4%	8.43% (active)	52.4%	69.2%	38.2%	46.9%	45.1%	18.7	5.02% (active)	7.21% (active)	–	–
COc1ccc(NC(=O)CSc2nc3ccccc3c(=O)n2CCc2ccccc2)cc1	92.2	93.9%	81.5%	48.3%	75.5%	105%	75.1%	95.3%	95.5%	–	61.5%	–	53.7%	91.5%	79.5%	87.9	75.3%	92.1%	101%	60.3%
O=C(CNC(=O)OCc1ccccc1)NCC(=O)Oc1ccc([N+](=O)[O-])cc1	102	99%	107%	107%	101%	89.6%	23.6%	103%	99.2%	117%	106%	117%	108%	103%	104%	–	89.5%	105%	111%	–
COc1ccc2c(c1)N(CCO)C1=C(C(=O)OC1)C2c1ccc(OC)c(OC)c1 (centres undefined)	46.1	46.7%	61.3%	39%	16.9%	-12.4% (active)	50.4%	42.2%	29.7%	19.8%	68%	28.2%	54.3%	7.46% (active)	13%	53.7	36.1%	39.6%	55.6%	–
O=C(Nc1ccc(Cl)c(Cl)c1)Nc1c(Oc2ccc(Cl)c(Cl)c2)ccc(Cl)c1S(=O)(=O)O	39.5	66%	50.8%	49.4%	9.02% (active)	-1.66% (active)	37%	35%	-13.9% (active)	9.98% (active)	39.5%	-14.3% (active)	52.1%	-27.2% (active)	4% (active)	61.9	19.3%	39.6%	21.1%	–
CN1CCCNc2c(c(=O)c2=O)NCCCN(C)CCCNc2c(c(=O)c2=O)NCCCN(C)CCCNc2c(c(=O)c2=O)NCCCN(C)CCCNc2c(c(=O)c2=O)NCCCN(C)CCCNc2c(c(=O)c2=O)NCCCN(C)CCCNc2c(c(=O)c2=O)NCCCN(C)CCCNc2c(c(=O)c2=O)NCCC1	46.8	74.6%	44.8%	49.1%	32.1%	56.1%	37.1%	54.3%	13.9%	–	46.5%	–	-16.5% (active)	65.9%	6.63% (active)	21.2	61.1%	62.4%	-30.2% (active)	–
COc1ccc2c(c1)C(=O)c1c-2c(OCCN(C)C)nc2ccccc12	41.5	45.5%	-5.17% (active)	30.8%	2.29% (active)	21.2%	14%	33.7%	23.4%	10.2%	67.8%	49%	26.6%	18%	45.9%	36.2	30%	20.5%	27%	–
Nc1nccc(Nc2ccccc2)n1	101	91.7%	115%	102%	109%	135%	99.1%	96.4%	114%	102%	118%	112%	109%	104%	93.5%	95.8	108%	110%	109%	–
CCCCCCCCCCCCCCCCCC(=O)OCCCCCCC	94.8	89.6%	109%	121%	109%	107%	95.2%	114%	110%	–	98.7%	96.4%	94.9%	99.9%	112%	109	108%	95.5%	104%	115%
O=C1/C(=C\c2cn(C(=O)c3ccc(Cl)cc3)c3ccccc23)c2ccccc2N1C(=O)c1ccc(Cl)cc1	83.2	89.4%	98.6%	61.4%	86%	–	63.3%	93.7%	105%	83.9%	81.2%	83.3%	77.6%	102%	67.3%	–	79.2%	65.8%	85.1%	126%
Nc1c(C(=O)Nc2cccc(Br)c2)sc2nc3c(cc12)C(O)CCC3 (centres undefined)	34.9	68.6%	48.8%	38.1%	11.3%	–	30.1%	45.1%	-1.49% (active)	7.52% (active)	44.2%	-22% (active)	46.2%	33.9%	-21.2% (active)	64.7	12.8%	23.5%	-0.178% (active)	64.3%
O=C(c1cccs1)c1ccccc1Cc1ccccc1	102	92.3%	83.6%	96.6%	107%	–	89.1%	108%	116%	98.2%	88.6%	99.5%	115%	98.3%	112%	92.8	118%	103%	128%	110%
O=C1OCC2=C1C(c1cccc(Cl)c1)c1cc3c(cc1N2CCO)OCCO3 (centres undefined)	19.6	-5.85% (active)	35.3%	26.7%	0.852% (active)	–	13.8%	23.7%	-26.9% (active)	17.5%	-3.22% (active)	33.9%	23.1%	-16.5% (active)	-3.57% (active)	44.6	12.9%	8.81% (active)	-35.6% (active)	–
Nc1c(C(=O)Nc2ccccc2)sc2nc3c(cc12)C(O)CCC3 (centres undefined)	37.1	74%	46.1%	24.6%	11.8%	–	29.3%	57.6%	-8.22% (active)	11.1%	32.8%	-6.4% (active)	46.4%	8.61% (active)	-5.31% (active)	71.1	22.1%	23.5%	5.47% (active)	87.4%
CCOC(=O)N/N=C\C(C)=N\NC(=O)OCC	101	119%	89.5%	96.3%	102%	–	92.6%	101%	114%	98.7%	111%	125%	105%	90.9%	99.9%	92.6	100%	99.5%	106%	84.5%
O=C1/C(=C\c2ccc(Br)cc2)CN(C(=O)c2ccccc2F)C/C1=C\c1ccc(Br)cc1	23.5	-30.3% (active)	60.7%	-7.85% (active)	43.3%	–	2.51% (active)	-52.4% (active)	5.27% (active)	1.26% (active)	-4.72% (active)	-76.6% (active)	4.14% (active)	-19.9% (active)	3.38% (active)	30.6	-47.8% (active)	5.63% (active)	6.51% (active)	-2.95% (active)
O=[N+]([O-])c1cccc(N=Cc2ccc3c(c2)OCO3)c1	104	104%	112%	109%	120%	–	101%	106%	120%	100%	130%	118%	114%	102%	115%	102	97.7%	122%	119%	–
Cc1cc(N(CCCNc2ccnc3cc(Cl)ccc23)Cc2cccs2)nc(Cl)n1	25.3	52.5%	72.9%	41.1%	35.3%	–	51.9%	48.2%	-37.9% (active)	0.837% (active)	46.6%	46.2%	61.9%	36%	56.3%	–	22.9%	24.3%	50.2%	37.9%
Cc1[nH]nc2c1C(c1cnn(C)c1)C(C#N)=C(N)O2 (centres undefined)	101	105%	96.9%	97.9%	104%	–	96.1%	102%	114%	93.6%	117%	106%	105%	105%	99.3%	98.3	100%	99.6%	110%	95.8%
COc1ccc(-c2nc3ncccn3c2-c2nnc(-c3ccsc3C)o2)cc1	80.5	61.6%	84.4%	23.8%	59.9%	–	78.8%	90.9%	110%	92.2%	80.6%	82.8%	–	80.3%	86.4%	78.4	107%	88.9%	88.3%	80.8%
CCCCCCN1CCN(Cc2ccc(N(CC)CC)cc2)C(=O)C1=O	39.9	64.2%	32%	33.3%	10.5%	–	21.6%	51.3%	6.83% (active)	11.7%	44.4%	7.71% (active)	42.5%	11.8%	-1.86% (active)	33.7	9.15% (active)	41.5%	-7.77% (active)	10.1%
